The supplement of paper PMC13380429

How the values were obtained:
[1] = test system: Vero E6 infected with SARS-CoV-2; assay: morphology score (similarity to uninfected cells); higher = more like uninfected cells; conditions: 24 h
[2] = test system: Vero E6 infected with SARS-CoV-2; assay: SARS-CoV-2 infection rate relative to infected DMSO; higher = more infection, active = 60 or less; conditions: 24 h

| SMILES | morphology score [1] | SARS-CoV-2 infection rate [2] |
| --- | --- | --- |
| CCCCc1nn(-c2ccccc2C(F)(F)F)c(=O)n1Cc1ccc(-c2ccccc2S(=O)(=O)NC(=O)c2sccc2C)cc1 (10 µM) | 0.0872 | 104% (inactive) |
| Cc1cc(O)c(C(=O)N[C@@H](C(=O)N[C@@H]2C(=O)N3C(C(=O)O)=C(CSc4nnnn4C)CS[C@H]23)c2ccc(O)cc2)cn1 [cefpiramide] (10 µM) | 0.00194 | 106% (inactive) |
| CC1=CC(=O)c2ccccc2C1=O [menadione] (10 µM) | 0.144 | 91% (inactive) |
| CC1(C)[C@H](C(=O)O)N2C(=O)C[C@H]2S1(=O)=O [sulbactam] (10 µM) | 0.0596 | 113% (inactive) |
| Cc1csc(S(=O)(=O)N(CC(C)C)c2cc3c(cc2OCc2ccc(C(=O)O)cc2)CCC3)n1 (10 µM) | -0.0439 | 107% (inactive) |
| CCOC(=O)c1c(C)n(C)c2ccc(O)cc12 [mecarbinate] (10 µM) | 0.132 | 112% (inactive) |
| O=C(O)c1ccccc1NCCc1ccccc1 [tromaril] (10 µM) | -0.0774 | 105% (inactive) |
| CO[C@H]1/C=C/O[C@@]2(C)Oc3c(C)c(O)c4c(O)c(c(/C=N/N5CCN(C6CCCC6)CC5)c(O)c4c3C2=O)NC(=O)/C(C)=C\C=C\[C@H](C)[C@H](O)[C@@H](C)[C@@H](O)[C@@H](C)[C@H](OC(C)=O)[C@@H]1C [rifapentine] (10 µM) | 0.192 | 107% (inactive) |
| O=C(O)c1cc(C(=O)O)c(C(=O)N(Cc2cccc(Oc3ccccc3)c2)[C@H]2CCCc3ccccc32)cc1C(=O)O (10 µM) | 0.189 | 95.5% (inactive) |
| O=C1CCC2CCC(=O)N12 [rolziracetam] (10 µM) | -0.0425 | 106% (inactive) |
| COC(=O)[C@@H](N)CCCNC(=N)N[N+](=O)[O-] (10 µM) | 0.125 | 98.5% (inactive) |
| CCN(CC)C(C)C(=O)c1ccccc1 (stereo not given) [amfepramone] (10 µM) | 0.016 | 116% (inactive) |
| CN1CCC[C@@H](CC2c3ccccc3Sc3ccccc32)C1 (racemic) [metixene] (0.833333 µM) | 0.383 | 86% (inactive) |
| C[S+]([O-])c1ccc(-c2nc(-c3ccc(F)cc3)c(-c3ccncc3)[nH]2)cc1 (stereo not given) (10 µM) | 0.0867 | 95% (inactive) |
| COc1ccc(NC(=O)c2ccc(-c3ccc(-c4noc(C)n4)cc3C)cc2)cc1N1CCN(C)CC1 (0.833333 µM) | 0.0674 | 102% (inactive) |
| COc1cc(NC(=O)c2ccccn2)ccc1Cl (10 µM) | 0.133 | 96.5% (inactive) |
| CN1C(=O)CC[C@H]1c1cccnc1 [cotinine] (10 µM) | 0.0591 | 108% (inactive) |
| O=C(O)CCc1c(C(=O)O)[nH]c2cc(Cl)cc(Cl)c12 (10 µM) | -0.0263 | 104% (inactive) |
| NC/C(=C/F)CCc1ccc(F)cc1 [mofegiline] (10 µM) | -0.0471 | 115% (inactive) |
| CCCCCCCCCCC(O)C1C=CC2C(=O)N(c3ccccc3)C(=O)C2N1Nc1ccc([N+](=O)[O-])cc1 (stereo not given) (10 µM) | 0.496 | 69.5% (inactive) |
| c1ccc2c(c1)CN1CCCC1=N2 [desoxypeganine] (10 µM) | 0.169 | 94.5% (inactive) |
| CCC(=O)NS(=O)(=O)c1ccc(-c2c(-c3ccccc3)noc2C)cc1 [parecoxib] (10 µM) | 0.0867 | 106% (inactive) |

| SMILES | morphology score [1] | SARS-CoV-2 infection rate [2] |
| --- | --- | --- |
| COC(=O)/C=C/C(=O)OCCN1C(=O)CCC1=O [diroximel-fumarate] (10 µM) | 0.0691 | 101% (inactive) |
| Clc1cccc(/C=N/N=C/c2cccc(Cl)c2)c1 [3,3'-dichlorobenzaldazine] (10 µM) | 0.288 | 99% (inactive) |
| CCCCCCOC(=O)NC(=N)c1ccc(NCc2nc3cc(C(=O)N(CCC(=O)OCC)c4ccccn4)ccc3n2C)cc1 [dabigatran-etexilate] (10 µM) | 0.027 | 98.5% (inactive) |
| CONC(=N)c1ccc(-c2ccc(-c3ccc(C(=N)NOC)cc3)o2)cc1 [pafuramidine] (10 µM) | 0.0672 | 106% (inactive) |
| CCOc1cncc(/C=C/CCNC)c1 (10 µM) | -0.0406 | 108% (inactive) |
| CN(CCc1ccc(Cl)c(Cl)c1)CCN1CCCC1 (10 µM) | 0.355 | 74.5% (inactive) |
| N#Cc1cccc(-c2nc(-c3cccnc3)no2)c1 (10 µM) | 0.143 | 98.5% (inactive) |
| CS(=O)(=O)N(Cc1ccco1)C[C@@H](O)Cn1c2ccccc2c2ccccc21 (10 µM) | 0.000274 | 91% (inactive) |
| O=C([O-])C(O)[C@H](O)[C@@H](O)[C@H](O)[C@H](O)CO.O=C([O-])C(O)[C@H](O)[C@@H](O)[C@H](O)[C@H](O)CO.[Ca+2] (stereo not given in full) [calcium-gluceptate] (10 µM) | -0.0282 | 114% (inactive) |
| CC(=O)NCCCOc1ccc(C(=O)N2CCC(N3C(=O)CCc4ccccc43)CC2)cc1 (10 µM) | 0.184 | 102% (inactive) |
| CC(C)N(CCNC(=O)CN1CCCC1=O)C(C)C [pramiracetam] (10 µM) | -0.0542 | 115% (inactive) |
| O=C(O)C1=CCNCC1 [isoguvacine] (10 µM) | 0.0662 | 99.5% (inactive) |
| CCCC(=O)O[C@]1(C(=O)CO)CC[C@H]2[C@@H]3CCC4=CC(=O)CC[C@]4(C)[C@H]3[C@@H](O)C[C@@]21C [hydrocortisone-butyrate] (10 µM) | -0.0651 | 102% (inactive) |
| C[C@H](Cc1ccc(O)c(O)c1)[C@@H](C)Cc1ccc(O)c(O)c1 [masoprocol] (10 µM) | 0.0645 | 90% (inactive) |
| CCCCCC(O)CCCC(=O)O (stereo not given) (10 µM) | 0.00301 | 103% (inactive) |
| CCCCOC(=O)c1cc2c(cn1)[nH]c1ccccc12 [beta-CCB] (10 µM) | 0.156 | 94% (inactive) |
| CCN(CC)C(=O)[C@@]1(c2ccccc2)C[C@H]1CN [milnacipran] (10 µM) | 0.0186 | 105% (inactive) |
| Cc1cccc(C)c1NC(=O)[C@@H](C)N [tocainide] (10 µM) | -0.0832 | 109% (inactive) |
| CC(C)(C)CC(C)(C)c1ccc(OCCOCC[N+](C)(C)Cc2ccccc2)cc1 [benzethonium] (10 µM) | -0.104 | 108% (inactive) |
| Cc1c(CN2CCN(C(=O)[C@H](C)O)CC2)sc2c(N3CCOCC3)nc(-c3cnc(N)nc3)nc12 (10 µM) | -0.0562 | 113% (inactive) |
| C[N+](C)(C)CCOC(=O)CCC(=O)OCC[N+](C)(C)C [succinylcholine-chloride] (10 µM) | -0.0136 | 110% (inactive) |
| O=C(O)C1=CO[C@@H](O[C@@H]2O[C@H](CO)[C@@H](O)[C@H](O)[C@H]2O)[C@@H]2C(CO)=CC[C@H]12 [Geniposidic acid] (10 µM) | -0.163 | 114% (inactive) |

| SMILES | morphology score [1] | SARS-CoV-2 infection rate [2] |
| --- | --- | --- |
| Oc1ccc(-c2nc3cc(O)cc(Br)c3o2)cc1 (10 µM) | 0.128 | 94.5% (inactive) |
| COC(=O)[C@@H]1[C@H]2C[C@H]3c4[nH]c5ccccc5c4CCN3C[C@@H]2CC[C@@H]1O [yohimbine] (10 µM) | 0.0665 | 109% (inactive) |
| C#Cc1cccc(Nc2ncnc3cc4c(cc23)OCCOCCOCCO4)c1 [icotinib] (0.833333 µM) | -0.00998 | 117% (inactive) |
| CCS(=O)(=O)CCn1c([N+](=O)[O-])cnc1C [tinidazole] (10 µM) | 0.142 | 108% (inactive) |
| CCCN1CCC[C@@H]2Cc3n[nH]cc3C[C@H]21 [quinpirol-(-)] (10 µM) | 0.203 | 92.5% (inactive) |
| Clc1ccc(C2=CCC[C@H]3CC[C@@H]2N3)cn1 (10 µM) | -0.0924 | 110% (inactive) |
| COc1ccc(C(=O)c2ccccc2O)c(O)c1 [dioxybenzone] (0.833333 µM) | 0.165 | 88% (inactive) |
| O=C(Nc1ccccc1)[C@]12C[C@H]1/C(=N\O)c1ccccc1O2 (10 µM) | 0.246 | 79% (inactive) |
| Clc1cccc(SC2CCNCC2)n1 [anpirtoline] (10 µM) | 0.0464 | 106% (inactive) |
| COc1ccccc1NC(=O)OCC1CCN(C(=O)OC(C)(C)C)CC1 (10 µM) | 0.0728 | 97% (inactive) |
| Cc1ccc(Cl)c(OCC(O)CNC(C)(C)C)c1 (stereo not given) [bupranolol] (10 µM) | -0.00864 | 111% (inactive) |
| O=c1c2ccccc2[se]n1-c1ccccc1 [ebselen] (10 µM) | 0.34 | 84% (inactive) |
| O=C(CN1CCNCC1)NC1CCCCC1 [esaprazole] (10 µM) | 0.0266 | 104% (inactive) |
| C[N+](C)(C)CCOC(N)=O [carbachol] (10 µM) | -0.148 | 101% (inactive) |
| O=C(O)C(O)C(O)C(=O)O (stereo not given) [tartaric-acid] (10 µM) | -0.0312 | 103% (inactive) |
| O=C(O)[C@]1(Cc2cccc(Nc3nccs3)n2)CC[C@@H](Oc2cccc(Cl)c2F)CC1 (0.833333 µM) | 0.175 | 106% (inactive) |
| Cc1cn([C@H]2C[C@H](N=[N+]=[N-])[C@@H](CO)O2)c(=O)[nH]c1=O [zidovudine] (10 µM) | -0.144 | 108% (inactive) |
| CCOCCn1c(C2CCN(CCc3ccc(C(C)(C)C(=O)O)cc3)CC2)nc2ccccc21 [bilastine] (10 µM) | 0.144 | 107% (inactive) |
| CN1C(C(=O)Nc2ccccn2)=C(O)c2sccc2S1(=O)=O [tenoxicam] (10 µM) | -0.0614 | 108% (inactive) |
| Oc1nc(O)c2cn[nH]c2n1 [oxypurinol] (10 µM) | -0.157 | 111% (inactive) |
| NS(=O)(=O)c1ccc2c(c1)C1C=CCC1C(c1ccc(Br)cc1)N2 (stereo not given) (10 µM) | -0.0557 | 95% (inactive) |
